An excerpt weighted towards active compounds, which were near 2.4% of everything screened.
D2 ag-1 – Beta-Arrestin HTS for Positive Allosteric Modulators of the Human D2 Dopamine Receptor: Agonists; D(2) dopamine receptor (Homo sapiens), P14416; DiscoveRx PathHunter D2 beta-arrestin, luminescence, 90 min; 100% = 57 uM dopamine signal; activation, % (test concentration not listed); actives 0.084% (n = 360,000); in the data active means activation above about 40%; inconclusive means between about 15% and that limit
Target sequence (P14416 whole entry, looked up): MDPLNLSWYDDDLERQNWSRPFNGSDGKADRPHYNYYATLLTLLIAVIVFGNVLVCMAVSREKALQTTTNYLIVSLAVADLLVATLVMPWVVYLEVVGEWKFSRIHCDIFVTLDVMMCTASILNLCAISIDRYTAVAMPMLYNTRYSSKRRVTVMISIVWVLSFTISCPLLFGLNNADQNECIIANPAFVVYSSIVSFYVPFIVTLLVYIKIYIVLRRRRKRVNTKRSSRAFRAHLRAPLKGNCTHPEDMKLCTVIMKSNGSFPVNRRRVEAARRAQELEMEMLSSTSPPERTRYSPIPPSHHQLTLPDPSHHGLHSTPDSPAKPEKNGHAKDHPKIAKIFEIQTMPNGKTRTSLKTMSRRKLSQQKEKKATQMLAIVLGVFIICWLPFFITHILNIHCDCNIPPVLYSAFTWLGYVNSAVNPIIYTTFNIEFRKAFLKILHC
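DiscoveRx PathHunter D2 beta-arrestin cells (2,100/well) attached overnight, then compound-stimulated 90 min at 37 C in HBSS/10 mM HEPES/0.1% Tween-20 buffer; beta-galactosidase complementation read by luminescence after 1 h at ambient temperature. Dopamine 57 uM final (EC100) as control.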
D2 PAM-1 – Beta-Arrestin HTS for Positive Allosteric Modulators of the Human D2 Dopamine Receptor: Potentiators. D(2) dopamine receptor (Homo sapiens), P14416. DiscoveRx D2 beta-arrestin cells, luminescence, 90 min; 100% = 57 uM dopamine signal. potentiation, % (no concentration beside the values). actives 0.23% (n = 360,000); in the data active means potentiation above about 50%; inconclusive means mostly about 30% to 49%
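D2 cells co-treated with compound plus 50 nM dopamine (EC20) for 90 min at 37 deg C to detect potentiation. Beta-arrestin recruitment was read as enzyme-fragment luminescence after 1 h at ambient temperature. Full response was set by 57 uM dopamine.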
D2 PAM-2 – HTS Assay for Positive Allosteric Modulators of the Human D2 Dopamine Receptor: Primary Screen for Potentiators. HEK293 T-REx D2, calcium flux, EC20 dopamine potentiation. D(2) dopamine receptor (Homo sapiens), P14416. actives 0.34% (n = 340,000). potentiation, % at 10 µM;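 active means potentiation over 3 SD above the plate norm, cut at about 30% in these data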
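Potentiation of an EC20 dopamine calcium response measured kinetically over 180 s, after a preceding 180 s compound-only read flagging agonists. Cells: inducible Hek293 Trex D2 line, 4000/well, cultured overnight at 30 C before dye loading.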
D2 ag-2 – HTS Assay for Allosteric Agonists of the Human D2 Dopamine Receptor: Primary Screen for Agonists; HEK293 T-REx D2 cells, calcium flux agonist mode; actives 0.53% (n = 340,000); activation, % at 2 µM; D(2) dopamine receptor (Homo sapiens), P14416;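 active means activation over 3 SD above normal in the single-dose calcium agonist read, cut at about 30% in these data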
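Agonism is scored from calcium flux in a force-coupled, inducible HEK293 cell line expressing D2, read kinetically for 180 s after compound addition against dopamine controls.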
D2 antag – HTS Assay for Allosteric Antagonists of the Human D2 Dopamine Receptor: Primary Screen for Antagonists. D(2) dopamine receptor (Homo sapiens), P14416. HEK293 TREx D2 cells, calcium flux, dopamine EC80. inhibition, % at 10 µM. actives 2% (n = 340,000). AID 485344, 2010; in the data active means inhibition above about 30%; inactive means below that, where a call was filed
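Read-out: kinetic calcium fluorescence (1 cycle/s) in inducible HEK293 T-REx D2 cells after an EC80 dopamine addition that followed 180 s compound preincubation. Loss of the dopamine response indicates antagonism.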
Each line names hits and unclear results; the compound was inactive in the other large screens.

COc1cccc(N=c2oc3cc(O)ccc3cc2C(=O)NCC2CCCO2)c1 (stereo unspecified)	none
Cc1c(C(=O)N2CCCC2)oc2c1-c1nn(CC(=O)NCCCOC(C)C)cc1CC2	D2 ag-1 inconclusive, D2 antag 34.6
Cn1cc(-c2coc3c(C(=O)NCc4cccc(Cl)c4)cccc23)cn1	none (no result: D2 PAM-2, D2 ag-2, D2 antag)
CCC(c1nnnn1C1CCCC1)N1CCN(c2ccccc2)CC1 (stereo unspecified)	D2 antag 52 (no result: D2 PAM-2)
C=C(C)C(=O)Nc1cccc(C2=NOC3(C2)C[C@@H](C(N)=O)N(C(=O)c2cc([N+](=O)[O-])cc([N+](=O)[O-])c2)C3)c1 (stereo partly specified)	D2 PAM-1 84.0
CCCCOC(=O)/C(=C\c1ccc([N+](=O)[O-])o1)NC(=O)c1ccccc1	D2 PAM-2 36
Nc1nonc1-n1nnc(C(=O)N/N=C/c2ccccc2Cl)c1CN1CCOCC1	D2 PAM-2 43
CCS(=O)(=O)N1Cc2ccccc2CC1C(=O)N(C)CC(=O)Nc1cccc(F)c1 (stereo unspecified)	D2 antag 41
COc1cc2oc(=O)cc(CN3CCCCC3)c2cc1Cl	none (no result: D2 PAM-2, D2 ag-2, D2 antag)
Cc1ccc(SCC(=O)NC(C)(C)C)cc1	D2 antag 36.8
CC(NC(=O)/C(C#N)=C/c1ccc(N2CCOCC2)cc1)c1ccccc1 (stereo unspecified)	D2 PAM-2 32.2
COc1ccc(C(CNC(=O)C(CCSC)NC(=O)c2ccccc2Cl)N2CCCC2)cc1 (stereo unspecified)	none
O=c1[nH]c(C2CCN(S(=O)(=O)c3ccc(C(F)(F)F)cc3)CC2)nc2c1nnn2Cc1cccc(F)c1	none
COc1ccc(Cc2noc(CN(C)C3CC(C)(C)NC(C)(C)C3)n2)cc1OC	none
COc1ccc2ccccc2c1-c1sc(Nc2ccccc2)n[n+]1-c1ccc(F)cc1	D2 antag 32
COC(=O)c1cc2sc(Cl)cc2n1Cc1nc(-c2ccccc2F)oc1C	none (no result: D2 ag-1, D2 PAM-1, D2 PAM-2, D2 antag)
COc1ccc(-c2sc(Nc3ccccc3)n[n+]2-c2ccc(F)cc2)cc1Br	none
CCCCN1C(=O)C(O)(CC(=O)c2ccccc2OC)c2ccccc21 (stereo unspecified)	D2 antag 33
COc1ccc(-c2cc(C(=O)NC3CCCC3)c3ccccc3n2)cc1OC	none (no result: D2 PAM-2, D2 ag-2, D2 antag)
C[N+](C)(C)CC/C=C1/c2ccccc2CSc2ccccc21	none
CCc1ccccc1OCCCN1CCCC1	none (no result: D2 ag-2, D2 antag)
O=S(=O)(c1ccccc1)N1CCN(CC2CC3C=CC2C3)CC1 (stereo unspecified)	none
Cc1ccc(F)c(S(=O)(=O)NC(=O)C2(C)CCN2C(=O)Cc2cccs2)c1 (stereo unspecified)	none (no result: D2 PAM-2, D2 ag-2, D2 antag)
COC(=O)CSc1nnc(CNc2ccc(F)cc2)o1	none
CCc1cc(C(=O)NCC(c2ccco2)N2CCCCC2)sc1C (stereo unspecified)	D2 antag 39
CC(=O)Nc1cc2c(cc1C(=O)c1ccc(C)cc1)OCCO2	D2 antag 34
COC(=O)CSc1nc2ccccc2nc1SCC(=O)OC	D2 PAM-2 31
CCS(=O)(=O)c1ncc(N(Cc2cccc(F)c2)Cc2ccco2)c(C(=O)Nc2ccccc2Cl)n1	none (no result: D2 ag-1, D2 PAM-1, D2 antag)
CC1=NN(c2cccc(F)c2)C(=O)/C1=C/c1ccc(N(C)C)cc1	D2 antag 31.6
CCC(C)c1ccccc1OCCCN(C)Cc1ccccc1 (stereo unspecified)	D2 antag 35
CCc1ccc(C(=O)c2cn(CC(=O)Nc3ccc(C)c(C)c3)c3ccccc3c2=O)cc1	none (no result: D2 ag-1, D2 PAM-1, D2 antag)
O=C(NC1CCCC1)c1cc(-c2ccccc2Cl)on1	D2 antag 50
CCOC(=O)c1c(C)[nH]c(C)c1S(=O)(=O)NCC1CCN(Cc2ccccc2OC)CC1	D2 antag 32.9
CC(C)c1c(C(=O)N/N=C/c2ccc3c(c2)OCO3)nnn1-c1nonc1N	none

Source: PubChem (National Center for Advancing Translational Sciences (NCATS))
